# Records with an inconclusive call do not appear. Where a call stands in place of a potency, no number is given. Unmarked numbers belong to inactive results. The source made the active and inactive calls. Unless noted, calls follow the shape of the dose curve; as a rule, active = well fitted curve in the direction sought with a large enough effect; inconclusive = small, poorly fitted or top-dose-only effect, or another doubt; inactive = no such curve, though single readings can be large; an effect the other way counts as inactive or inconclusive.
# Key:
# [1] = Cell Viability - LYMP2-009 (AID 968); also: nearly all actives have a fitted effect of over 55% in size; also: potency is read from the fitted curve at half-maximal effect
# [2] = Cell Viability - LYMP2-017 (AID 972); also: nearly all actives have a fitted effect of over 55% in size; also: potency is read from the fitted curve at half-maximal effect
# Method in brief: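 CellTiter-Glo luminescence (cellular ATP, 30 min RT) measured cytotoxicity after 24 hr compound treatment at 37 C. Cells were a human lymphoblastoid line, LYMP2-017, plated at 2500/well and incubated 5 hr first; concentration-response fitted with Hill equation for AC50.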
# [3] = Cell Viability - LYMP2-019 (AID 973); also: nearly all actives have a fitted effect of over 55% in size; also: potency is read from the fitted curve at half-maximal effect
# Method in brief: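 AC50 values come from Hill-equation fits of luminescent intracellular ATP (CellTiter-Glo, 30 min, room temperature) following 24 h compound exposure at 37 C. Cells: LYMP2-019 lymphoblastoid line, 2500 per well, in complete culture medium.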
# [4] = Cell Viability - LYMP2-021 (AID 974); also: nearly all actives have a fitted effect of over 55% in size; also: potency is read from the fitted curve at half-maximal effect
# Method in brief: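 AC50 values come from Hill-equation fits to CellTiter-Glo luminescence (ATP content), read after 24 hour compound exposure at 37 C of 2500 LYMP2-021 lymphoblastoid cells/well; tetraoctylammonium bromide as positive control.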
# [5] = Cell Viability - LYMP2-010 (AID 981); also: nearly all actives have a fitted effect of over 55% in size; also: potency is read from the fitted curve at half-maximal effect
# Method in brief: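 CellTiter-Glo ATP luminescence measured cytotoxicity after 24 h compound exposure at 37 C. LYMP2-010 cells were seeded at 2500/well, with tetraoctylammonium bromide as control; concentration-response curves gave AC50 values by the Hill equation.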
# [6] = biological target: Retinoic acid receptor RXR-alpha (Homo sapiens) (UniProt P19793); assay: qHTS assay for small molecule antagonists of retinoid X receptor alpha signaling (AID 588546; active = well fitted inhibition curve with a large enough effect in the signal ratio, with a control signal flat, not every such curve was filed as active; the % refers to the signal ratio;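 also: cells stimulated with 9-cis-retinoic acid as agonist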); conditions: HEK293T RXRa-UAS-bla, beta-lactamase ratio, antagonist mode
# Method in brief: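 Beta-lactamase reporter inhibition, read as CCF4 fluorescence ratio (ex 405, em 460/530 nm) after 2 h at RT. HEK293T UAS-bla cells, 2500/well, were stimulated with 9-cis-RA at 500 or 100 nM final alongside test compound for 18 h at 37 C.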
# [7] = biological target: Voltage-gated inwardly rectifying potassium channel KCNH2 (Homo sapiens) (UniProt Q12809); assay: qHTS Assay for Small Molecule Inhibitors of the Human hERG Channel Activity (AID 588834);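 also: lower thallium flux fluorescence means stronger hERG block; nearly all actives have a fitted effect of over 50% in size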; also: potency is read from the fitted curve at half-maximal effect
# Method in brief: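 Step 1: BacMam hERG transduction of U2OS, 4 hrs RT. Step 2: overnight 37 °C, plate 2000 cells/well, 4 hr. Step 3: FluxOR load, compound 10 min, stimulate, read fluorescence.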
# [8] = qHTS assay for environmental chemicals that activate the Aryl hydrocarbon Receptor (AhR) signaling pathway (AID 651777); conditions: 1A2-DRE human hepatoma cells, luciferase, 24 h; activation: hits give high values; also: nearly all actives have a fitted effect of over 15% in size; also: potency is read from the fitted curve at half-maximal effect
# Method in brief: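 Luminescence read-out: One-Glo added for 30 min at RT after 24 hr compound treatment (37 C, 5% CO2) of human hepatoma cells expressing a DRE/CYP1A2 promoter–luciferase reporter; increased signal indicates AhR activation.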
# [9] = Cell Viability - Renal Proximal Tubule (AID 545);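 also: cells exposed to compound for 40 hours; nearly all actives have a fitted effect of over 40% in size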
# Method in brief: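 Luminescent ATP signal (CellTiter-Glo) served as the viability read-out after 40 hr compound exposure of freshly isolated rat proximal tubule cells at 37 °C. Concentration-dependent ATP loss was fitted with the Hill equation to give AC50.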
# [10] = biological target: Cytochrome P450 3A4 (Homo sapiens) (UniProt P08684); assay: qHTS Assay for Inhibitors and Substrates of Cytochrome P450 3A4 (AID 884); also: nearly all actives have a fitted effect of over 50% in size; also: potency is read from the fitted curve at half-maximal effect
# Method in brief: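 Luminescent readout of luciferin produced by CYP3A4 (20 nM) dealkylation of Luciferin-PPXE, 25 uM (its KM). NADPH-driven reaction ran 60 min at RT after 10 min compound preincubation; data scaled to 57 uM ketoconazole as 100% inhibition.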
# [11] = Cell Viability - LYMP2-011 (AID 969); also: nearly all actives have a fitted effect of over 60% in size
# Method in brief: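 Cytotoxicity qHTS with ATP content as read-out: lymphoblastoid cells (2500/well) exposed to compound for 24 h at 37 C, then luciferase luminescence measured. Concentration-response data fitted with the standard Hill equation to give AC50.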
# [12] = Cell Viability - LYMP2-002 (AID 977); also: series mostly up to about 92 µM
# Method in brief: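 Human lymphoblastoid cells (2500/well) in complete medium were preincubated 5 hr at 37 C, then exposed to compounds for 24 hr at 37 C. Intracellular ATP was read by CellTiter-Glo luminescence; AC50 came from Hill-equation concentration-response fits.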
# [13] = Cell Viability - LYMP2-020 (AID 986)
# Method in brief: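 Cytotoxicity in qHTS format: luminescent ATP readout from CellTiter-Glo after 24 h compound exposure at 37 C in complete medium. LYMP2-020 lymphoblastoid cells were seeded at 2500/well; concentration-response data fitted to the Hill equation for AC50.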
# [14] = Cell Viability - LYMP1-002 - Assay at 40 hr (AID 994); also: nearly all actives have a fitted effect of over 60% in size
# Method in brief: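 Cytotoxicity was read as loss of cellular ATP (CellTiter-Glo luminescence) after 40 hr compound exposure at 37 C of 2500 LYMP1-002 lymphoblastoid cells per well. Concentration-response data were fitted with the standard Hill equation to give AC50.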
# [15] = qHTS assay for small molecule activators of the p53 signaling pathway (AID 651743; active = well fitted activation curve with a large enough effect in the signal ratio, not every such curve was filed as active; the % refers to the signal ratio; also: potency is read from the fitted curve at half-maximal effect; as to activation: series mostly up to about 92 µM); conditions: HCT-116 p53RE-bla, beta-lactamase FRET ratio, 16 h; activation: hits give high values
# Method in brief: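 After 16 hours compound treatment at 37 C, HCT-116 cells stably expressing p53RE-driven beta-lactamase were loaded with LiveBLAzer B/G FRET substrate for 2 hours at room temperature. Fluorescence intensity served as the p53 activation read-out.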
# [16] = qHTS assay for small molecule activators of the nuclear factor-kappa B (NF-kB) signaling pathway (AID 651749; active = well fitted activation curve with a large enough effect in the signal ratio; the % refers to the signal ratio; also: series mostly up to about 77 µM); conditions: NF-kB-bla ME-180 cells, beta-lactamase FRET ratio, 16 h; hits give high values
# Method in brief: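 Activation measured after 16 hr compound treatment at 37C, 5% CO2, of 2,000 ME-180 cells/well stably expressing an NF-kB response element–driven beta-lactamase reporter, via FRET-disruption fluorescence.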
# [17] = qHTS assay for small molecule agonists of the antioxidant response element (ARE) signaling pathway measured by Nrf2-dependant transcriptional activity (AID 720636; active = well fitted curve in the direction sought with a large enough effect in the repeat runs; an effect the other way counts as inactive or inconclusive; also: potency is read from the fitted curve at half-maximal effect;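 as to activation: HepG2 cells with an ARE-driven luciferase reporter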)
# Method in brief: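 HepG2 ARE-luc reporter line, 1% dialyzed FBS; 6 hr attachment at 37 C, compound pinned in, 16 hr at 37 C/5% CO2; ONE-Glo, 30 min RT, luminescence read.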
# [18] = qHTS assay for small molecule antagonists of the retinoid-related orphan receptor gamma (ROR-gamma) signaling pathway - cell viability counter screen (AID 720652; active = well fitted curve in the direction sought with a large enough effect in the repeat runs; an effect the other way counts as inactive or inconclusive;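 also: CHO reporter cells with doxycycline-induced ROR-gamma expression; series mostly up to about 92 µM; compound exposure lasted 16 hr before ATP read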)
# Method in brief: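 Cytotoxicity counter screen: intracellular ATP (CellTiter-Glo luminescence) measured in the doxycycline-induced CHO RORE-luciferase reporter line after 16 hr compound exposure at 37 C, 5% CO2.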
# [19] = qHTS assay for cell viability of HEK293 cells (AID 743288); conditions: ATP luminescence (CellTiter-Glo), 18 h, hits give low values; also: nearly all actives have a fitted effect of over 50% in size
# Method in brief: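 Viable-cell counts were inferred from luciferase-based ATP content in HEK293 cells seeded at 2,000/well, pre-incubated ≥5 h, then dosed with DMSO-solubilised compounds for 18 h at 37 C.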
# [20] = biological target: Nuclear receptor ROR-gamma (Homo sapiens) (UniProt P51449); assay: qHTS assay for small molecule antagonists of the retinoid-related orphan receptor gamma (ROR-gamma) signaling pathway (AID 651802); also: nearly all actives have a fitted effect of over 60% in size; also: potency is read from the fitted curve at half-maximal effect
# Method in brief: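 Luminescence (One-Glo, 30 min RT) measured 16 h after compound addition and doxycycline induction at 37C. Reporter: RORE-luciferase under TET-inducible ROR-gamma in CHO cells.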
# Sequence of Retinoic acid receptor RXR-alpha (Homo sapiens) (P19793 whole entry, looked up): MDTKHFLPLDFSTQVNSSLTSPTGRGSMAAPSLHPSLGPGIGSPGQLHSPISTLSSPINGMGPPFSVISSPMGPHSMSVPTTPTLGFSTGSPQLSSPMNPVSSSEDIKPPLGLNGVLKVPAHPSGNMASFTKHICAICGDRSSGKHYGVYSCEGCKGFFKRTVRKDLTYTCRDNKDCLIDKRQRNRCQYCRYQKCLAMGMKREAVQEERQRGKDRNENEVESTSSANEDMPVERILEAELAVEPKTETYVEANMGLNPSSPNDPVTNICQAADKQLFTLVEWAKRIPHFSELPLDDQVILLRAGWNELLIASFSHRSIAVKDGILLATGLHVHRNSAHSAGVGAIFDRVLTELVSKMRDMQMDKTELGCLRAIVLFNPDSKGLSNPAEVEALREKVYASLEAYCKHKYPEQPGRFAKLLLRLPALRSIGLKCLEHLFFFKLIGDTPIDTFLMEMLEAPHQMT
# Sequence of Voltage-gated inwardly rectifying potassium channel KCNH2 (Homo sapiens) (Q12809 whole entry, looked up): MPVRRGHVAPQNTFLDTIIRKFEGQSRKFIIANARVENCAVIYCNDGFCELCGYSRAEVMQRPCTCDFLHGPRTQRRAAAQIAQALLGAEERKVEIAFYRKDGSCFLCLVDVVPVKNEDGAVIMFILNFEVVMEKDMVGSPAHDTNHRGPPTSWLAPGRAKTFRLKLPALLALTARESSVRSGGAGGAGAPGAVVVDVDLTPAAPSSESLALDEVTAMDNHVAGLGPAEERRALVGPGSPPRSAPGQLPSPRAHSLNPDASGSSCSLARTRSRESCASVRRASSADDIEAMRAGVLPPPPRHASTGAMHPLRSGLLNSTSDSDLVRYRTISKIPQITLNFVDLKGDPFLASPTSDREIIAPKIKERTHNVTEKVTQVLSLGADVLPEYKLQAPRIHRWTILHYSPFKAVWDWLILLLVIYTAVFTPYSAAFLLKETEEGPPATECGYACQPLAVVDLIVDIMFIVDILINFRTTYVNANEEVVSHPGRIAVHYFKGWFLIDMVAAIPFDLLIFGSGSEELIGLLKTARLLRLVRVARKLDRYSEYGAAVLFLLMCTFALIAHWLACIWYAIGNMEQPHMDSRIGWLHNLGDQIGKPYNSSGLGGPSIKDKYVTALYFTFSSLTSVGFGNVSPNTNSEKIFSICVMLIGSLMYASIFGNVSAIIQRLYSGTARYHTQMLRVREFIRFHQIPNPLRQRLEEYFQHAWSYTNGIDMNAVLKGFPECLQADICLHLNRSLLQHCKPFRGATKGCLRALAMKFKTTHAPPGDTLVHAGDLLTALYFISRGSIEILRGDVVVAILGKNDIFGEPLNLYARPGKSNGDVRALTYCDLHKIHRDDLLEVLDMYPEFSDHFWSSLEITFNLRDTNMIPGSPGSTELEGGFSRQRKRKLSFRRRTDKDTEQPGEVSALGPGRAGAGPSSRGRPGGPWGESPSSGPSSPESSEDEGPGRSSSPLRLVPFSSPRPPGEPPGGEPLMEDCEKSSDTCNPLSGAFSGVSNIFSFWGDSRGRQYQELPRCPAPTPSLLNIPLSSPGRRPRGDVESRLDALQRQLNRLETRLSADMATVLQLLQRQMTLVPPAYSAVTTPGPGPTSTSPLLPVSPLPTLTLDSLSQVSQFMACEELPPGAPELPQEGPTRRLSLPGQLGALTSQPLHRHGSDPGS
# Sequence of Cytochrome P450 3A4 (Homo sapiens) (P08684 whole entry, looked up): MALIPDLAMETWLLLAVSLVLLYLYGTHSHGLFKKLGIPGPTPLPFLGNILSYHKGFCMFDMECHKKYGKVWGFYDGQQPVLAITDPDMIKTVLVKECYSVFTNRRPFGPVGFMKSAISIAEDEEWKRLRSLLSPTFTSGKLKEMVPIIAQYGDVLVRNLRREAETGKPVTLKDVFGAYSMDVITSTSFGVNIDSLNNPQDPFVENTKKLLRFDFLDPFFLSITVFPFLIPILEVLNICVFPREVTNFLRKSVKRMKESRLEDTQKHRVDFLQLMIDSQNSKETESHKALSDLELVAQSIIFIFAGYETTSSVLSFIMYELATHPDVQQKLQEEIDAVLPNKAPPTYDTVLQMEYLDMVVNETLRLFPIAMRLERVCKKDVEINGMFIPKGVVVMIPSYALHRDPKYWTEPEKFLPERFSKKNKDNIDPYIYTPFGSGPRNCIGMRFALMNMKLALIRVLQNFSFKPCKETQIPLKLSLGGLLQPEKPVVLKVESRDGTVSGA
# Sequence of Nuclear receptor ROR-gamma (Homo sapiens) (P51449 whole entry, looked up): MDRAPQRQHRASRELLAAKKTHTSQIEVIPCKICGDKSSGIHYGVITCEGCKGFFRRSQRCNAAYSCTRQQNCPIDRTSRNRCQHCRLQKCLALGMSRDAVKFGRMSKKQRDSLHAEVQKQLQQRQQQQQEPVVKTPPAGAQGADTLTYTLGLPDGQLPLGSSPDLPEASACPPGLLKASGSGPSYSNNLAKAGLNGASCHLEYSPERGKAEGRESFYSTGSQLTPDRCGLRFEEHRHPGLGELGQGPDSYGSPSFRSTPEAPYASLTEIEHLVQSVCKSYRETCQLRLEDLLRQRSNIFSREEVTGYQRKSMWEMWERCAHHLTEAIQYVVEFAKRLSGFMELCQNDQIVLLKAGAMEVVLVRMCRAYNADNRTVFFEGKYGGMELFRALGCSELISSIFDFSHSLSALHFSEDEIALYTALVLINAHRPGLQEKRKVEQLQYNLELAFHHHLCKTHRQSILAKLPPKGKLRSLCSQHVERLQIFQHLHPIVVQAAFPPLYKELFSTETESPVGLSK
structure (smiles),measurement,setting,value
CN(C)c1ccc(N)cc1,Potency,[1],50.1 µM (active)
same,Potency,[2],50.1 µM (active)
same,Potency,[3],50.1 µM (active)
same,Potency,[4],63.1 µM (active)
same,Potency,[5],50.1 µM (active)
same,max response,[6],-17.1%
same,Potency,[7],35.5 µM (active)
same,Potency,[8],44.7 µM (active)
C/C=C/CC#N,outcome,[9],inactive
same,Potency,[10],inactive
same,Potency,[1],inactive
same,Potency,[11],inactive
same,Potency,[3],inactive
same,Potency,[4],inactive
same,Potency,[12],inactive
same,Potency,[5],inactive
same,Potency,[13],inactive
same,Potency,[14],inactive
same,max response,[6],13.1%
same,Potency,[7],inactive
same,activation,[15],-0.715%
same,activation,[16],1.19%
same,activation,[8],-0.768%
same,Potency,[17],inactive
same,Potency,[18],inactive
same,max response,[19],-10.8%
O=P(OCCCl)(OCCCl)OCCCl,outcome,[9],inactive
same,Potency,[10],inactive
same,Potency,[1],inactive
same,Potency,[11],inactive
same,Potency,[2],inactive
same,Potency,[3],inactive
same,Potency,[4],inactive
same,Potency,[12],inactive
same,Potency,[5],inactive
same,Potency,[13],inactive
same,Potency,[14],inactive
same,activation,[15],-2.67%
same,activation,[8],0.332%
same,Potency,[20],inactive
same,Potency,[17],inactive
same,Potency,[18],inactive
same,max response,[19],-2.52%
O=[N+]([O-])c1cccc2c([N+](=O)[O-])cccc12,outcome,[9],inactive
same,Potency,[10],inactive
same,Potency,[1],inactive
same,Potency,[11],inactive
same,Potency,[2],inactive
same,Potency,[4],inactive
same,Potency,[12],inactive
same,Potency,[5],inactive
same,Potency,[13],inactive
same,Potency,[14],inactive
same,max response,[6],7.28%
same,Potency,[7],inactive
same,activation,[16],0.0339%
same,Potency,[20],inactive
same,Potency,[18],inactive
same,max response,[19],-6.41%
Clc1cccc(Cl)c1,Potency,[1],inactive
same,Potency,[11],inactive
same,Potency,[2],inactive
same,Potency,[3],inactive
same,Potency,[12],inactive
same,Potency,[5],inactive
same,Potency,[13],inactive
same,Potency,[14],inactive
same,max response,[6],24.2%
same,activation,[16],-1.17%
same,Potency,[20],inactive
same,Potency,[17],inactive
same,max response,[19],-11.3%
Brc1ccc(Oc2ccc(Br)cc2Br)c(Br)c1,outcome,[9],inactive
same,Potency,[10],inactive
same,Potency,[1],inactive
same,Potency,[11],inactive
same,Potency,[2],inactive
same,Potency,[4],inactive
same,Potency,[12],inactive
same,Potency,[5],inactive
same,Potency,[13],inactive
same,Potency,[14],inactive
same,activation,[16],0.581%
same,activation,[8],7.07%
same,Potency,[20],inactive
same,Potency,[17],inactive
Nc1c(Br)cc([N+](=O)[O-])cc1[N+](=O)[O-],Potency,[1],inactive
same,Potency,[11],inactive
same,Potency,[2],inactive
same,Potency,[3],inactive
same,Potency,[12],inactive
same,Potency,[14],inactive
same,activation,[15],-4.7%
same,activation,[16],-0.945%
same,activation,[8],3.36%
same,Potency,[20],inactive
same,Potency,[18],inactive
same,max response,[19],-10.1%
CN(C)c1ccc(N=Nc2ccccc2)cc1,Potency,[10],inactive
same,Potency,[11],inactive
same,Potency,[2],inactive
same,Potency,[3],inactive
same,Potency,[4],inactive
same,Potency,[5],inactive
same,Potency,[13],inactive
same,Potency,[14],inactive
same,max response,[6],-20.4%
same,activation,[15],-7.04%
same,Potency,[8],44.7 µM (active)
same,Potency,[18],inactive
same,max response,[19],-8.55%
Oc1cc(Cl)c(Cl)c(Cl)c1,Potency,[14],inactive
same,Potency,[7],inactive
same,Potency,[15],44.7 µM (active)
same,activation,[16],-0.357%
same,activation,[8],1.76%
same,Potency,[20],13.3 µM (active)
same,max response,[19],-15.1%
Nc1cc(Cl)ccc1O,outcome,[9],inactive
same,Potency,[10],inactive
same,Potency,[11],inactive
same,Potency,[2],inactive
same,Potency,[3],inactive
same,max response,[6],-9.48%
same,Potency,[7],inactive
same,activation,[16],-0.288%
same,Potency,[8],44.7 µM (active)
same,Potency,[20],inactive
same,Potency,[17],21.1 µM (active)
same,max response,[19],-15.2%
c1ccc(OCC2CO2)cc1 (centres undefined),outcome,[9],inactive
same,Potency,[10],inactive
same,Potency,[1],inactive
same,Potency,[11],inactive
same,Potency,[3],inactive
same,Potency,[4],inactive
same,Potency,[12],inactive
same,Potency,[5],inactive
same,Potency,[13],inactive
same,Potency,[14],inactive
same,max response,[6],-20.9%
same,Potency,[7],inactive
same,activation,[15],-2.65%
same,activation,[16],0.652%
same,Potency,[18],inactive
same,max response,[19],5.64%
C=C(C)CCl,outcome,[9],inactive
same,Potency,[10],inactive
same,Potency,[11],inactive
same,Potency,[2],inactive
same,Potency,[3],inactive
same,Potency,[4],inactive
same,Potency,[12],inactive
same,Potency,[5],inactive
same,Potency,[14],inactive
same,max response,[6],1.96%
same,activation,[16],-0.185%
same,activation,[8],-0.792%
same,Potency,[20],inactive
same,Potency,[17],inactive
same,Potency,[18],inactive
same,max response,[19],-1.82%
CCCCOC(C)=O,outcome,[9],inactive
same,Potency,[10],inactive
same,Potency,[1],inactive
same,Potency,[11],inactive
same,Potency,[2],inactive
same,Potency,[3],inactive
same,Potency,[4],inactive
same,Potency,[12],inactive
same,Potency,[5],inactive
same,Potency,[14],inactive
same,Potency,[7],inactive
same,activation,[16],-1.17%
same,activation,[8],-0.098%
same,Potency,[20],inactive
same,Potency,[17],inactive
same,Potency,[18],inactive
same,max response,[19],-4.32%
c1ccc2c(c1)ccc1cc3c(ccc4ccccc43)cc12,Potency,[15],39.8 µM (active)
same,Potency,[20],inactive
O=[N+]([O-])c1ccc(O)c([N+](=O)[O-])c1,Potency,[10],inactive
same,Potency,[11],inactive
same,Potency,[2],inactive
same,Potency,[3],inactive
same,Potency,[4],inactive
same,Potency,[12],inactive
same,Potency,[13],inactive
same,Potency,[14],inactive
same,max response,[6],9.93%
same,Potency,[7],inactive
same,activation,[15],9.63%
same,activation,[16],3.32%
same,activation,[8],0.436%
same,Potency,[17],inactive
same,Potency,[18],inactive
c1ccc2c(c1)-c1cccc3c1c-2cc1ccccc13,Potency,[8],10 µM (active)
same,Potency,[20],inactive
S=c1[nH]c2ccccc2[nH]1,outcome,[9],inactive
same,Potency,[10],10 µM (active)
same,Potency,[1],inactive
same,Potency,[11],inactive
same,Potency,[2],inactive
same,Potency,[4],inactive
same,Potency,[12],inactive
same,Potency,[5],inactive
same,Potency,[13],inactive
same,Potency,[14],inactive
same,max response,[6],5.37%
same,Potency,[7],inactive
same,activation,[8],1.98%
same,Potency,[17],inactive
same,Potency,[18],inactive
same,max response,[19],7.64%
